The structures appear in SMILES notation. Inconclusive results are not listed. Where a call stands in place of a potency, no number is given. Activity calls are given as the source filed them. Unless noted, the call rests on the fitted dose curve; in most records, active means well fitted curve in the direction sought with a large enough effect; inconclusive means small, poorly fitted or top-dose-only effect, or another doubt; inactive means no such curve, though single readings can be large; an effect the other way counts as inactive or inconclusive.

Chain of DNA dC->dU-editing enzyme APOBEC-3G (Homo sapiens) (Q9HC16 whole entry, looked up): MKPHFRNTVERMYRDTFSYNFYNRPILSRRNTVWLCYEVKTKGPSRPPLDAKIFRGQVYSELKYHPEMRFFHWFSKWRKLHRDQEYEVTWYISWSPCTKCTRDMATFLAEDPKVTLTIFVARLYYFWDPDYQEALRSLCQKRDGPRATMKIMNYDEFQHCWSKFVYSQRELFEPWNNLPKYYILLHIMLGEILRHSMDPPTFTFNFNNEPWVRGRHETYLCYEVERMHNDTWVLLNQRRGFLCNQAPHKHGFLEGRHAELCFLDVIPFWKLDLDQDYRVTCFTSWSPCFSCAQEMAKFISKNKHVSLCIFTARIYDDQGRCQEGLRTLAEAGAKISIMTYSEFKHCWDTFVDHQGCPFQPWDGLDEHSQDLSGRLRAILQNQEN
Chain of Estrogen receptor (Homo sapiens) (P03372 whole entry, looked up): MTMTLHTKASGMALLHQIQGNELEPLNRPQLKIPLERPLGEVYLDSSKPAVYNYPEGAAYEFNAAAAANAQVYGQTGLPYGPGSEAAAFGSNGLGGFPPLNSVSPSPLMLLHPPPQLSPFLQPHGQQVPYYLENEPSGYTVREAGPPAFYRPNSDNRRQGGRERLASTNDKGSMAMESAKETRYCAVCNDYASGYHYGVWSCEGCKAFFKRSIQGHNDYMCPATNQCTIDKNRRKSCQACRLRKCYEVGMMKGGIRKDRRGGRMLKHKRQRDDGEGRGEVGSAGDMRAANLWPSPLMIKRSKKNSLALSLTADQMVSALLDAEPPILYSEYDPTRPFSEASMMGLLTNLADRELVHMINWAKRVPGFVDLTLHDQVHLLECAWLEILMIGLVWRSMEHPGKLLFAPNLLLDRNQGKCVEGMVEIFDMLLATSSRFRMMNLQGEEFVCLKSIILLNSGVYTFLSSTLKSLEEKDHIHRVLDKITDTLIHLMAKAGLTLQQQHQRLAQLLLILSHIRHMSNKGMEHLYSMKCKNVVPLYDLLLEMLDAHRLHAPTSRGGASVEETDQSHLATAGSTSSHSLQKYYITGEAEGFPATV
Chain of Ubiquitin carboxyl-terminal hydrolase 1 (Homo sapiens) (O94782 whole entry, looked up): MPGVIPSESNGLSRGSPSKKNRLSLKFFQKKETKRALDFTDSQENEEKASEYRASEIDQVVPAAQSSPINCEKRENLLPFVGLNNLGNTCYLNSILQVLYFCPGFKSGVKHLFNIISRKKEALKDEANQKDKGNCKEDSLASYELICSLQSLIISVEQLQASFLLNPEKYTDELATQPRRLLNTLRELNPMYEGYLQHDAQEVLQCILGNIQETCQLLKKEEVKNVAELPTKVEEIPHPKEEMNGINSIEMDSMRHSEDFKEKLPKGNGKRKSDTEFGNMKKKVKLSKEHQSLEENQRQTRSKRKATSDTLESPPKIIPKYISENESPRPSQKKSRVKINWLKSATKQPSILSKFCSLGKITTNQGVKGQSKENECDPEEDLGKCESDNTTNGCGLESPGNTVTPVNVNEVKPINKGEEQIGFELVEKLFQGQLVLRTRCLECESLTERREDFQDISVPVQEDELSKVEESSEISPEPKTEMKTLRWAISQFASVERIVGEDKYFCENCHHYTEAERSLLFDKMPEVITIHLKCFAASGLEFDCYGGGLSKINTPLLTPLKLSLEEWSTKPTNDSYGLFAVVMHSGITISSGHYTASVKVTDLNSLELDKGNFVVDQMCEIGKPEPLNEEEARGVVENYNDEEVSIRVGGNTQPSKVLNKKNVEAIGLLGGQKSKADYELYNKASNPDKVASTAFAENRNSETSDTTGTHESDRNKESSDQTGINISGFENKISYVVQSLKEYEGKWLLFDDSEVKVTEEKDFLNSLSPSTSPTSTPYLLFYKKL

One experiment concerns the target Ubiquitin carboxyl-terminal hydrolase 1 (Homo sapiens) (UniProt O94782). Put plainly: Inhibitors of USP1/UAF1: Pilot qHTS (AID 504865). Further: nearly all actives have a fitted effect of over 35% in size. Further: potency means the concentration at half of the fitted maximal effect. As to conditions: purified USP1/UAF1, Ub-rhodamine cleavage fluorescence; series mostly up to 114 µM. The method in brief:
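Deubiquitinase activity followed as kinetic rhodamine fluorescence release from 150 nM Ub-Rho. 1 nM USP1/UAF1 with compound, after 15 min room-temperature preincubation, in HEPES pH 7.8 buffer containing TCEP, EDTA, BSA and Tween-20.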
For orientation: qHTS replaces the single test concentration by a dilution series.
Take `C[C@]12CCC(=O)C=C1CC[C@@H]1[C@@H]2CC[C@]2(C)C(=O)CC[C@@H]12`: the Potency result was “inactive”.
On the same count and under the same terms, next, `CCOP(=S)(OCC)Oc1ccc2c(C)c(Cl)c(=O)oc2c1`: “inactive”.
Same read-out and setting: next, `Cc1ncsc1CCCl`: “inactive”.
On to `O=C1c2ccccc2C(=O)C1C(=O)C(c1ccccc1)c1ccccc1`, for which the Potency is 31.6 µM (active).
The same measure, in the same setting: next, `COc1cc(OC)c(OC)cc1C=O`: “inactive”.
For the compound `CC(C)NC(C)C`, the Potency result is “inactive”.
Still for that read-out and setting: next, `COC(=O)C(c1ccccc1)C1CCCCN1` (configuration not stated): “inactive”; `C=C(C)[C@H]1CN[C@H](C(=O)O)[C@H]1CC(=O)O`: “inactive”; `CC(C)N(CCC(C(N)=O)(c1ccccc1)c1ccccn1)C(C)C` (configuration not stated): “inactive”.
Still for that read-out and setting: the value for `O=C(CCCN1CCC2(CC1)C(=O)NCN2c1ccccc1)c1ccc(F)cc1` was “inactive”.
For the compound `Nc1ccc([As](=O)(O)O)cc1`, the Potency entry was “inactive”.
The same measure, in the same setting: next, `COP(=S)(OC)Oc1ccc(SC)c(C)c1`: “inactive”.
On the same count and under the same terms, next, `NCCc1ccc(O)cc1`: “inactive”.
In the case of `COc1ccc2c(c1OC)C(=O)O[C@H]2[C@@H]1c2cc3c(cc2CCN1C)OCO3`, the Potency entry is “inactive”.
Same read-out and setting: the value for `Clc1cccc(SC2CCNCC2)n1` was “inactive”.
As to `Clc1ccc(C(c2ccc(Cl)cc2)C(Cl)(Cl)Cl)cc1`, the Potency entry is “inactive”.
Take `CCOC(=O)CC(SP(=S)(OC)OC)C(=O)OCC` (configuration not stated): the Potency result was “inactive”.
With `CC(=O)N1CCN(c2ccc(OC[C@H]3CO[C@](Cn4ccnc4)(c4ccc(Cl)cc4Cl)O3)cc2)CC1`, the Potency entry was “inactive”.
Take `C=CCN1C[C@H](C)N([C@H](c2ccc(C(=O)N(CC)CC)cc2)c2cccc(OC)c2)C[C@H]1C`: the Potency result is “inactive”.
Take `COP(=S)(OC)SCN1C(=O)c2ccccc2C1=O`: the Potency result was “inactive”.
Still for that read-out and setting: next, `Cc1cc(=O)n(-c2ccccc2)n1C`: “inactive”.
Turning to `CCCC(C)(COC(N)=O)COC(N)=O`, the Potency result is “inactive”.
With `O=c1[nH]oc2c1CCNC2`, the Potency entry is “inactive”.
With `CC(NC(C)(C)C)C(=O)c1cccc(Cl)c1` (configuration not stated), the Potency result was “inactive”.
In the case of `O=P1(N(CCCl)CCCl)NCCCO1` (configuration not stated), the Potency result was “inactive”.
The same measure, in the same setting: next, `CC(C)c1cccc(C(C)C)c1O`: “inactive”; `Nc1ccccc1C(=O)O`: “inactive”; `O=C(O)CCCc1ccc(N(CCCl)CCCl)cc1`: “inactive”.

Test system in another experiment: not listed separately
Put plainly: qHTS for Inhibitors of ATXN expression: Validation of Cytotoxic Assay (AID 588349). The conditions noted are these: cytotoxicity counter-screen for ATXN expression inhibitors, cell viability; series mostly up to 57.1 µM. A digest of the protocol:
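Cytotoxicity counter-screen: HEK293 cells exposed to compound titrations, 72 hr, 37 degrees C. Read-out is intracellular ATP (CellTiter Glo luminescence) as a viability measure.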
On to `Cc1ncsc1CCCl`, for which the compound was classed as inactive.
On the same count and under the same terms, next, `C=C(C)[C@H]1CN[C@H](C(=O)O)[C@H]1CC(=O)O`: “inactive”.
`CC(C)N(CCC(C(N)=O)(c1ccccc1)c1ccccn1)C(C)C` (configuration not stated): the compound was classed as inactive.
On the same count and under the same terms, next, `NCCc1ccc(O)cc1`: “inactive”.
As to `COc1ccc2c(c1OC)C(=O)O[C@H]2[C@@H]1c2cc3c(cc2CCN1C)OCO3`, the call was inactive.
On to `O=c1[nH]oc2c1CCNC2`, for which the call was inactive.
For `CC(NC(C)(C)C)C(=O)c1cccc(Cl)c1` (configuration not stated), the outcome was inactive.
The same measure, in the same setting: next, `O=P1(N(CCCl)CCCl)NCCCO1` (configuration not stated): “inactive”; `CC(C)c1cccc(C(C)C)c1O`: “inactive”; `O=C(O)CCCc1ccc(N(CCCl)CCCl)cc1`: “inactive”.

Test system in another experiment: not listed separately
Description: qHTS for Inhibitors of ATXN expression: Validation (AID 588378). Further: nearly all actives have a fitted effect of over 75% in size. As to conditions: cell-based ATXN2 expression reporter assay, luminescence; series mostly up to 57.1 µM. The method in brief: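 Luciferase luminescence (Bright-Glo) from an ATXN2-FFLuc HEK293 line after 24 h compound exposure at 37 °C, preceded by a CellTiter-Fluor fluorescence viability read. Serial dilutions of a reference ATXN2 inhibitor and a luciferase inhibitor served as controls.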
Take `Cc1ncsc1CCCl`: the compound was called inactive.
On the same count and under the same terms, the value for `C=C(C)[C@H]1CN[C@H](C(=O)O)[C@H]1CC(=O)O` was “inactive”; that for `CC(C)N(CCC(C(N)=O)(c1ccccc1)c1ccccn1)C(C)C` (configuration not stated) was “inactive”; that for `O=C(CCCN1CCC2(CC1)C(=O)NCN2c1ccccc1)c1ccc(F)cc1` was “inactive”.
For `NCCc1ccc(O)cc1`, the result was inactive.
Consider `COc1ccc2c(c1OC)C(=O)O[C@H]2[C@@H]1c2cc3c(cc2CCN1C)OCO3`, for which the call was inactive.
Same read-out and setting: the value for `O=c1[nH]oc2c1CCNC2` was “inactive”; that for `CC(NC(C)(C)C)C(=O)c1cccc(Cl)c1` (configuration not stated) was “inactive”.
As for `O=P1(N(CCCl)CCCl)NCCCO1` (configuration not stated), the outcome was inactive.
In the case of `CC(C)c1cccc(C(C)C)c1O`, the compound was classed as inactive.
Same read-out and setting: next, `O=C(O)CCCc1ccc(N(CCCl)CCCl)cc1`: “inactive”.

The next experiment concerns the target DNA dC->dU-editing enzyme APOBEC-3G (Homo sapiens) (UniProt Q9HC16). Put plainly: qHTS for inhibitors of Vif-A3G interactions: Validation (AID 588379). As to conditions: Vif-A3G protein interaction assay; series mostly up to 46.1 µM. The text has this: The recent discovery and characterization of host restriction factors, which provide a potent defense to invading retroviruses, has provided new targets for antiviral drug development. APOBEC3G (A3G) and APOBEC3F (A3F) are potent cytidine deaminases that block HIV-1 replication; HIV-1 expresses the Vif protein, which counteracts A3G and A3F by binding to them and inducing their proteasomal degradation.
The Vif-A3G and Vif-A3F interactions provide two potential targets for development of small molecules which can interfere with the ability of Vif to degrade A3G or A3F. […] To identify inhibitors that can interfere with Vif mediated degradation of A3G and A3F, we have developed Hela cell lines that stably express A3G or A3F tagged with eYFP at the C-terminal end (A3G-eYFP or A3F-eYFP, respectively) and Vif. In the absence of an inhibitor, Vif induces degradation of A3G-eYFP and A3F-eYFP, and the cells are not fluorescent. In the presence of an inhibitor, it is expected that Vif will be unable to degrade A3G-eYFP and/or A3F-eYFP, resulting in an increase in yellow fluorescence. In this assays Vif A3G was screened against the Molecular Library Small Molecile Repository (MLSMR).
NIH Chemical Genomics Center [NCGC]
NIH Molecular Libraries Probe Centers Network [MLPCN]
Assay Submitter (PI): Vinay Pathak, National Cancer Institute
5 uL of 700 cells/well of A3G-YFP cells are dispensed into black, clear bottom plates. The plates are incubated overnight at 37 deg C. 23 nL of compounds are added by pintool. The plates are incubated overnight at 37 deg C and then read on the TTP Acumen (Ex 488/ Em 500-530).
Turning to `Cc1ncsc1CCCl`, the compound was classed as inactive.
Take `O=C(CCCN1CCC2(CC1)C(=O)NCN2c1ccccc1)c1ccc(F)cc1`: the call was inactive.
Same read-out and setting: next, `Clc1cccc(SC2CCNCC2)n1`: “inactive”.
As for `C=CCN1C[C@H](C)N([C@H](c2ccc(C(=O)N(CC)CC)cc2)c2cccc(OC)c2)C[C@H]1C`, the outcome was inactive.
For `O=c1[nH]oc2c1CCNC2`, the compound was classed as inactive.

Another experiment has as its target Estrogen receptor (Homo sapiens) (UniProt P03372). Put plainly: qHTS assay for small molecule antagonists of estrogen receptor alpha signaling (AID 588513; active means well fitted curve in the direction sought with a large enough effect in the signal ratio, with a control signal flat, not every such curve was filed as active; the % refers to the signal ratio). As to conditions: ER-alpha-UAS-bla HEK293, beta-lactamase ratio, antagonist mode; series mostly up to 76.9 µM. The method in brief:
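Antagonist mode: inhibition of 0.5 nM 17-beta-estradiol-driven beta-lactamase reporter in HEK 293 ER-alpha-UAS-bla cells, 18 h at 37C, CCF4 readout after 2 h at RT. Normalised to estradiol and DMSO; titration fitted to Hill.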
`C[C@]12CCC(=O)C=C1CC[C@@H]1[C@@H]2CC[C@]2(C)C(=O)CC[C@@H]12`: the outcome was inactive.
Turning to `CN1C[C@H](C(=O)N[C@]2(C)O[C@@]3(O)[C@@H]4CCCN4C(=O)[C@H](Cc4ccccc4)N3C2=O)C=C2c3cccc4[nH]cc(c34)C[C@H]21`, the outcome was inactive.
For the compound `O=C(Oc1ccccc1)c1ccccc1O`, the result was inactive.
The same measure, in the same setting: the value for `COc1cc(OC)c(OC)cc1C=O` was “inactive”.
For `CC(C)NC(C)C`, the result was inactive.
Same read-out and setting: the value for `CCC(C)(C)c1ccc(O)cc1` was “inactive”.
On the same count and under the same terms, the value for `COP(=S)(OC)Oc1ccc(SC)c(C)c1` was “inactive”.
As to `NCCc1ccc(O)cc1`, the result was inactive.
Same read-out and setting: the value for `CCOC(=O)CC(SP(=S)(OC)OC)C(=O)OCC` (configuration not stated) was “inactive”; that for `O=P1(N(CCCl)CCCl)NCCCO1` (configuration not stated) was “inactive”; that for `CC(C)c1cccc(C(C)C)c1O` was “inactive”.
On the same count and under the same terms, next, `Nc1ccccc1C(=O)O`: “inactive”; `O=C(O)CCCc1ccc(N(CCCl)CCCl)cc1`: “inactive”.

Another experiment shares this target. Put plainly: qHTS assay for small molecule agonists of estrogen receptor alpha signaling (AID 588514; calls by dose curve; further: nearly all actives have a fitted effect of over 70% in size; further: potency means the concentration at half of the fitted maximal effect). The conditions noted are these: ER-alpha-UAS-bla HEK293, beta-lactamase ratio, 18 h; series mostly up to 76.8 µM. The method in brief:
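Read-out: CCF4 fluorescence from a beta-lactamase reporter in ER-alpha-UAS-bla HEK 293 cells after 18 hrs of compound exposure at 37 C. Normalized to 20 nM 17-beta-estradiol (100%) and DMSO (0%).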
Turning to `CN1C[C@H](C(=O)N[C@]2(C)O[C@@]3(O)[C@@H]4CCCN4C(=O)[C@H](Cc4ccccc4)N3C2=O)C=C2c3cccc4[nH]cc(c34)C[C@H]21`, the Potency result is “inactive”.
On the same count and under the same terms, next, `COc1cc(OC)c(OC)cc1C=O`: “inactive”.
On the same count and under the same terms, the value for `CC(C)NC(C)C` was “inactive”; that for `COC(=O)C(c1ccccc1)C1CCCCN1` (configuration not stated) was “inactive”; that for `C[C@]12CCC(=O)C=C1CC[C@@H]1[C@@H]2CC[C@@]2(C)[C@H]1CC[C@]2(C)O` was 12.6 µM (active).
For the compound `Nc1ccc([As](=O)(O)O)cc1`, the Potency is 15.8 µM (active).
For `COP(=S)(OC)Oc1ccc(SC)c(C)c1`, the Potency result is “inactive”.
Consider `NCCc1ccc(O)cc1`, for which the Potency result was “inactive”.
The same measure, in the same setting: the value for `COP(=S)(OC)Oc1cc(Cl)c(Cl)cc1Cl` was “inactive”.
With `CCOC(=O)CC(SP(=S)(OC)OC)C(=O)OCC` (configuration not stated), the Potency result is “inactive”.
On to `O=P1(N(CCCl)CCCl)NCCCO1` (configuration not stated), for which the Potency entry is “inactive”.
The same measure, in the same setting: the value for `CC(C)c1cccc(C(C)C)c1O` was “inactive”.
With `CC1(C)C(C=C(Cl)Cl)C1C(=O)OC(C#N)c1cccc(Oc2ccccc2)c1` (configuration not stated), the Potency result was “inactive”.
Consider `Nc1ccccc1C(=O)O`, for which the Potency result was “inactive”.
For `O=C(O)CCCc1ccc(N(CCCl)CCCl)cc1`, the Potency result is “inactive”.

The record behind these values is PubChem BioAssay (NCATS).
